Assay outcomes deposited in PubChem by National Center for Advancing Translational Sciences (NCATS).
ELG1 DNA repair – qHTS screen for small molecules that inhibit ELG1-dependent DNA repair in human embryonic kidney (HEK293T) cells expressing luciferase-tagged ELG1. HEK293T ELG1-luciferase reporter, luminescence, 16 h; DNA damage induced by 5-fluorouridine. Potency, µM (doses to about 46.1 µM), without a hit: at the highest dose activity change, negative = inhibition, hits mostly inhibitors. 2.3% of 330,000 active. AID 504467, 2011; also: % is scaled to controls: 0 for no effect and ±100 for the full control effect; nearly all actives have a fitted effect of over 55% in size
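5-Fluorouridine DNA damage + compound/DMSO, 2,000 cells/well, 16 h, 37 °C/5% CO2. ONE-Glo, 30 min RT, luminescence. Readout = decrease in reporter signal.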
Rab9 prom act – qHTS Assay for Rab9 Promoter Activators | Huh7 Rab9 promoter-luciferase reporter, luminescence, 24 h | Potency, µM (top dose mostly 9.22 µM), for the others: top-dose activation, negative = inhibition, actives largely listed as activators | 2.8% of 320,000 active | AID 485297, 2010; also: % of control where 0% means no effect; nearly all actives have a fitted effect of over 60% in size
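Using Huh7 cells stably transfected with Rab9 promoter–luciferase, compounds were incubated 24 h at 37 °C, 5% CO2; luciferase luminescence was read 10 min after reagent addition.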
NPC1 promoter act – qHTS Assay for NPC1 Promoter Activators | Huh7 NPC1 promoter luciferase reporter, 24 h | Potency, µM (highest dose often 9.22 µM), without a hit: at the highest dose activation, most hits filed as activators | 2.4% of 320,000 active | AID 485313, 2010; also: % of control where 0% means no effect; nearly all actives have a fitted effect of over 60% in size
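Luminescence read-out of NPC1 promoter-driven luciferase in stably transfected Huh7 cells; compounds delivered in DMSO and left 24 h at 37C, 5% CO2, qHTS titration format.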
SMN2 splice up – qHTS Assay for Enhancers of SMN2 Splice Variant Expression. 2.8% of 210,000 active. Potency, µM (highest dose often 46.1 µM), without a hit: at the highest dose activity change, positive = activation, most hits filed as activators. HEK293 SMN2-luciferase splicing reporter, luminescence, 30-36 h; also: % of control where 0% means no effect; nearly all actives have a fitted effect of over 55% in size
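HEK293 cells carry an SMN2 minigene-luciferase reporter in which exon 7 inclusion puts luciferase in frame. Cells were seeded at 2000 cells/well, attached for 10-12 hours, then exposed to compounds for 30-36 hours at 37C before ONE-Glo luminescence.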
ELG1 genotox – qHTS screen for small molecules that induce genotoxicity in human embryonic kidney (HEK293T) cells expressing luciferase-tagged ELG1; HEK293T ELG1-luciferase reporter, luminescence, 16 h; Potency, µM (titrated, usually from 46 µM), inactives show at the highest dose activity change, positive = activation, actives largely listed as activators; 1.3% of 330,000 active; AID 504466, 2011; also: % of control where 0% means no effect; nearly all actives have a fitted effect of over 60% in size
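Step 1: seed 2,000 HEK293T ELG1-luciferase cells per well. Step 2: add compound or DMSO, incubate 16 hr at 37 °C. Step 3: ONE-Glo, 30 min at room temperature, read luminescence.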
FLuc modulator – qHTS profiling assay for firefly luciferase inhibitor/activator using purifed enzyme and Km concentrations of substrates (counterscreen for miR-21 project); 6.9% of 360,000 active; AID 588342, 2011; purified FLuc, Km substrates, luminescence inhibition; Potency, µM (highest dose often 57.5 µM), for the others: at the top dose activity change, negative = inhibition, usual class: inhibitors;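 also: plate controls were vehicle for no effect and reference inhibitor for full effect; nearly all actives have a fitted effect of over 55% in size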
Target sequence (P08659 whole entry, looked up): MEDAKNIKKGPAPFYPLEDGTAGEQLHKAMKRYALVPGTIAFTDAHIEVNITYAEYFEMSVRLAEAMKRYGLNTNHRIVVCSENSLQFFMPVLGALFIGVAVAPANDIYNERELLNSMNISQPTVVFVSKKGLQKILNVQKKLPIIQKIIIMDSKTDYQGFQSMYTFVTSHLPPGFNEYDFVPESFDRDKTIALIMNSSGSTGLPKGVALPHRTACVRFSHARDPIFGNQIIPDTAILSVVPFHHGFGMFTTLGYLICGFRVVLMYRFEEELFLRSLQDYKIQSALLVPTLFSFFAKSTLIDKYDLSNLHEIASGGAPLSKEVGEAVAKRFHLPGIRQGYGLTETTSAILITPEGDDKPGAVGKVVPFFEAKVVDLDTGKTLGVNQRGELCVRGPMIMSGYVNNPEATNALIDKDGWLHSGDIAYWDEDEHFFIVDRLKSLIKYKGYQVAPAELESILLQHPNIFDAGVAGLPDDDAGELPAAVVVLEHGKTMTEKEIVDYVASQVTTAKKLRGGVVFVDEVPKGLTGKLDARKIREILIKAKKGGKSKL
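Biochemical qHTS of compounds, final roughly 60 µM downward over six points, against 10 nM purified firefly luciferase using Km concentrations of substrates (10 uM D-luciferin, 10 uM ATP) in Tris acetate pH 7.5 buffer; luminescence output.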
* = called active by the depositor. An excerpt weighted towards active compounds, which were near 9.4% of everything screened. Calls follow the shape of the dose curve; as a rule, active = well fitted curve in the direction sought with a large enough effect; inconclusive = small, poorly fitted or top-dose-only effect, or another doubt; inactive = no such curve, though single readings can be large; an effect the other way counts as inactive or inconclusive. Potency is read from the fitted curve at half-maximal effect.

Results for CC(C)CCNC(=O)Cn1nc(N2CCN(c3ccccc3)CC2)ccc1=O ?
FLuc modulator: 2.4%

How did Cc1cc2ncn(CCOc3ccccc3)c2cc1C do in these assays?
ELG1 DNA repair: inconclusive; Rab9 prom act: 3.55µM*; NPC1 promoter act: inconclusive; SMN2 splice up: -2.2%; ELG1 genotox: inconclusive; FLuc modulator: 16.9µM*

What do the screens show for `Cc1c(Cl)ccc2c(C(=O)NCCCn3nccc3C)cc(-c3ccccn3)nc12`?
ELG1 DNA repair: 18.3µM*; Rab9 prom act: 2.6%; NPC1 promoter act: -2.3%; ELG1 genotox: -18.5%; FLuc modulator: 0.4%

Results for O=C(O)c1cccc(NC(=O)c2ccc(CN3C(=O)c4ccccc4C3=O)cc2)c1 ?
ELG1 DNA repair: 10.2%; Rab9 prom act: 7.8%; NPC1 promoter act: 1.9%; ELG1 genotox: 0.1%; FLuc modulator: 12µM*

What do the screens show for `CCc1cccc(C)c1NC(=O)c1cnn(-c2ccc(OC)cc2)c1C1CCN(C(=O)OC(C)(C)C)CC1`?
FLuc modulator: -0.8%

What do the screens show for `Clc1ccc(-n2nnc(-c3cccnc3Cl)n2)cn1`?
ELG1 DNA repair: inconclusive; Rab9 prom act: inconclusive; NPC1 promoter act: inconclusive; ELG1 genotox: inconclusive; FLuc modulator: 13.5µM*

Results for Cc1sc(NC(=O)C2=COCCO2)nc1-c1ccc(Br)cc1 ?
ELG1 DNA repair: inconclusive; Rab9 prom act: -4.8%; NPC1 promoter act: 0.7%; ELG1 genotox: -0.7%; FLuc modulator: -16.7%

Results for Cc1nc(-c2ccc(C(=O)Nc3ccccc3F)cc2)cs1 ?
ELG1 DNA repair: inconclusive; Rab9 prom act: inconclusive; NPC1 promoter act: 0.112µM*; SMN2 splice up: 2.82µM*; ELG1 genotox: inconclusive; FLuc modulator: 0.239µM*

What do the screens show for `Cn1c(-c2ccccc2)cc2c3no[n+]([O-])c3ccc21`?
ELG1 DNA repair: 4.8%; Rab9 prom act: -27.7%; NPC1 promoter act: inconclusive; SMN2 splice up: -79.9%; ELG1 genotox: 4.8%; FLuc modulator: 13.5µM*

What do the screens show for `CCc1ccc(C(=O)c2cn(CC(=O)NCc3ccc(C)cc3)c3nc(C)ccc3c2=O)cc1`?
FLuc modulator: -5.9%

How did CCc1ccc(-n2nc(C)c3c(C(=O)Nc4cc(OC)cc(OC)c4)cc(C)nc32)cc1 do in these assays?
FLuc modulator: 2.3%

Results for Cc1ccc(/C=C/C(=O)Nc2ccc(S(=O)(=O)Nc3onc(C)c3C)cc2)cc1 ?
ELG1 DNA repair: -3.5%; Rab9 prom act: 0.5%; NPC1 promoter act: 1.3%; ELG1 genotox: 4.7%; FLuc modulator: 15.1µM*

How did O=C(CN1CCN(Cc2ccccc2F)CC1)Nc1ccccc1Cl do in these assays?
ELG1 DNA repair: 10.3µM*; Rab9 prom act: -6.2%; NPC1 promoter act: 11.5%; ELG1 genotox: -0.5%; FLuc modulator: -1.3%

Results for COc1ccccc1N1CCN(C(=O)CSc2nc3ccccc3c(=O)n2CC2CCCO2)CC1 (centres undefined) ?
ELG1 DNA repair: 23.1µM*; Rab9 prom act: 4.8%; NPC1 promoter act: 0.8%; SMN2 splice up: -23.9%; ELG1 genotox: -3.6%; FLuc modulator: -1.7%

Results for Cc1ccc2nc(NS(=O)(=O)c3ccc(Cl)cc3)c(Nc3ccc(C(=O)O)cc3)nc2c1 ?
SMN2 splice up: -22.5%; FLuc modulator: 10.7µM*

What do the screens show for `CC(=O)n1cc(/C=N/NC(=O)c2ccc(Cl)cc2)c2ccccc21`?
ELG1 DNA repair: inconclusive; Rab9 prom act: 22.9%; NPC1 promoter act: 29.0%; ELG1 genotox: 7.6%; FLuc modulator: 3.38µM*

What do the screens show for `CCN(CC)c1ccc(-c2nc3cnccn3c2NC2CCCC2)cc1`?
ELG1 DNA repair: -1.7%; Rab9 prom act: -3.2%; NPC1 promoter act: 14.6%; SMN2 splice up: -18.3%; ELG1 genotox: -1.3%; FLuc modulator: 10.7µM*

How did O=C(NCc1ccccc1)C(=O)NCC(c1ccco1)S(=O)(=O)c1ccccc1 (centres undefined) do in these assays?
FLuc modulator: -1.7%

Results for COc1cc(C(=O)Nc2ccc(N(C)C)cc2)c([N+](=O)[O-])cc1OC ?
ELG1 DNA repair: 3.2%; Rab9 prom act: -3.9%; NPC1 promoter act: 8.8%; SMN2 splice up: -3.1%; ELG1 genotox: inconclusive; FLuc modulator: 4.78µM*

How did Cc1cc(=O)[nH]c2nnc(SCc3c(F)cccc3Cl)n12 do in these assays?
FLuc modulator: -11.4%

Results for CC1=NN(c2ccccc2)C(=O)C1N=Nc1cccc(O)c1 (centres undefined) ?
ELG1 DNA repair: inconclusive; Rab9 prom act: 1.2%; NPC1 promoter act: inconclusive; ELG1 genotox: inconclusive; FLuc modulator: 8.49µM*

How did CC(C)Cc1nnc(NC(=O)C2=COCCO2)s1 do in these assays?
ELG1 DNA repair: inconclusive; Rab9 prom act: inconclusive; NPC1 promoter act: inconclusive; ELG1 genotox: inconclusive; FLuc modulator: 16.9µM*

How did Oc1c(Br)cc(/C=N/Nc2ccc(Cl)nn2)cc1Br do in these assays?
ELG1 DNA repair: -9.6%; Rab9 prom act: -6.1%; NPC1 promoter act: -0.4%; ELG1 genotox: -0.8%; FLuc modulator: -5.1%

What do the screens show for `COc1ccc(CCNC(=O)c2cc3c(s2)-c2c(C)cccc2OC3)c(OC)c1`?
SMN2 splice up: 7.8%; FLuc modulator: -3.9%

How did O=[N+]([O-])c1cccc(N/N=C/c2ccc(N3CCOCC3)cc2)c1 do in these assays?
ELG1 DNA repair: inconclusive; Rab9 prom act: 3.16µM*; NPC1 promoter act: 2.82µM*; ELG1 genotox: inconclusive; FLuc modulator: 10.7µM*

What do the screens show for `COc1cc2c(cc1OC)CN(CC(=O)Nc1ccccc1C(=O)NCc1ccccc1)CC2`?
ELG1 DNA repair: 23.1µM*; Rab9 prom act: 0.0%; NPC1 promoter act: -1.2%; ELG1 genotox: -4.6%; FLuc modulator: 0.8%
